# Experimental data reported in the supplement of paper PMC8728848.
# Only a selection was taken, and the strongest signals are over-represented in it overall.
# B1: RobpsCRA (Robinia pseudoacacia) (protein)
# chain: IKGGYWYSGSGLAVSDINPSHFTHLFCAFADLDPNTNKLTISSSNAAAFSTFTQTVRAKNPSVKTLLSIGGGGGRALAAVFANMASQASRRKSFIDSSIQLARRNNFHGLDLDWEYPSSDIDKTNFASLIREWRAAVATESSTSGTPALLLSAAVGGSDQITPLKYYPGEAIANNLDWVNVMTYDLYTSDSYPTLTQPPAPLFYPRGIFSADEGITKWIQSGVPESKLALGLPFYGFKWRLSDPNNHGLFAPATQGLGAVKYKDIVNTGGQVEFDSTYVTNYCFKGTDWYGYDDTQSISAKVAYAKQRGLFGYFAWHIEQDSNWALS
# Assays:
# Test in all cases: glycan array binding signal (z-score within array); higher = stronger binding
# Details in all cases: glycan notation: IUPAC condensed, linker removed
# [1] = target: Fuc(a1-2)Gal(b1-3)GlcNAc(b1-3)GalNAc
# Method in brief: (§1)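 Glycan array data came from 3228 arrays in the Consortium for Functional Glycomics database, and only arrays with an available protein sequence were kept. Glycan names were put into IUPAC-condensed notation, and columns mapping to the same glycan were averaged. The binding signal is a within-array Z-score, averaged across arrays of one protein sequence run at different concentrations or buffers and across linkers. A negative Z-score can be read as non-binding.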
# [2] = target: Fuc(a1-2)Gal(b1-4)Glc
# Method in brief: as §1
# [3] = target: Fuc(a1-2)Gal(b1-4)GlcNAc(b1-2)Man(a1-3)[Fuc(a1-2)Gal(b1-4)GlcNAc(b1-2)Man(a1-6)]Man(b1-4)GlcNAc(b1-4)GlcNAc
# Method in brief: as §1
# [4] = target: Fuc(a1-2)[Gal(a1-3)]Gal(b1-3)GalNAc
# Method in brief: as §1
# [5] = target: Fuc(a1-2)[Gal(a1-3)]Gal(b1-3)GlcNAc(b1-2)Man(a1-3)[Fuc(a1-2)[Gal(a1-3)]Gal(b1-3)GlcNAc(b1-2)Man(a1-6)]Man(b1-4)GlcNAc(b1-4)GlcNAc
# Method in brief: as §1
# [6] = target: Fuc(a1-2)[GalNAc(a1-3)]Gal(b1-3)GlcNAc(b1-2)Man(a1-3)[Fuc(a1-2)[GalNAc(a1-3)]Gal(b1-3)GlcNAc(b1-2)Man(a1-6)]Man(b1-4)GlcNAc(b1-4)[Fuc(a1-6)]GlcNAc
# Method in brief: as §1
# [7] = target: Fuc(a1-2)[GalNAc(a1-3)]Gal(b1-3)GlcNAc(b1-6)GalNAc
# Method in brief: as §1
# [8] = target: Fuc(a1-2)[GalNAc(a1-3)]Gal(b1-4)GlcNAc(b1-6)GalNAc
# Method in brief: as §1
# [9] = target: Fuc(a1-2)[GalNAc(a1-3)]Gal(b1-4)[Fuc(a1-3)]GlcNAc
# Method in brief: as §1
# [10] = target: Fuc(a1-2)[GalNAc(a1-3)]Gal(b1-4)[Fuc(a1-3)]GlcNAc(b1-3)GalNAc
# Method in brief: as §1
# [11] = target: Fuc(a1-3)[Gal(b1-4)]GlcNAc(b1-3)GalNAc
# Method in brief: as §1
# [12] = target: Fuc(a1-3)[Gal3S(b1-4)]Glc
# Method in brief: as §1
# [13] = target: Fuc(a1-3)[Gal3S(b1-4)]GlcNAc6S
# Method in brief: as §1
# [14] = target: Fuc(a1-4)GlcNAc
# Method in brief: as §1
# [15] = target: Gal(a1-3)Gal(b1-3)GlcNAc(b1-6)GalNAc
# Method in brief: as §1
# [16] = target: Gal(a1-3)[Gal(a1-4)]Gal(b1-4)GlcNAc
# Method in brief: as §1
# [17] = target: Gal(a1-4)Gal(b1-4)GlcNAc(b1-2)Man(a1-3)[Gal(a1-4)Gal(b1-4)GlcNAc(b1-2)Man(a1-6)]Man(b1-4)GlcNAc(b1-4)GlcNAc
# Method in brief: as §1
# [18] = target: Gal(b1-2)Gal
# Method in brief: as §1
# [19] = target: Gal(b1-3)GalNAc(b1-3)Gal(a1-4)Gal(b1-4)Glc
# Method in brief: as §1
# [20] = target: Gal(b1-3)GlcNAc(b1-2)[Gal(b1-3)GlcNAc(b1-6)]Man(a1-6)[Gal(b1-3)GlcNAc(b1-2)Man(a1-3)]Man(b1-4)GlcNAc(b1-4)GlcNAc
# Method in brief: as §1
# [21] = target: Gal(b1-3)GlcNAc(b1-3)Gal(b1-4)GlcNAc(b1-3)Gal(b1-4)GlcNAc(b1-2)[Gal(b1-3)GlcNAc(b1-3)Gal(b1-4)GlcNAc(b1-3)Gal(b1-4)GlcNAc(b1-6)]Man(a1-6)[Gal(b1-3)GlcNAc(b1-3)Gal(b1-4)GlcNAc(b1-3)Gal(b1-4)GlcNAc(b1-2)Man(a1-3)]Man(b1-4)GlcNAc(b1-4)[Fuc(a1-6)]GlcNAc
# Method in brief: as §1
# [22] = target: Gal(b1-3)GlcNAc(b1-6)GalNAc
# Method in brief: as §1
# [23] = target: Gal(b1-4)GlcNAc(b1-2)Man(a1-3)[Gal(b1-4)GlcNAc(b1-2)Man(a1-6)]Man(b1-4)GlcNAc(b1-4)GlcNAc
# Method in brief: as §1
# [24] = target: Gal(b1-4)GlcNAc(b1-2)Man(a1-6)[Man(a1-3)]Man(b1-4)GlcNAc(b1-4)GlcNAc
# Method in brief: as §1
# [25] = target: Gal(b1-4)GlcNAc(b1-2)[Gal(b1-4)GlcNAc(b1-6)]Man(a1-6)[Gal(b1-4)GlcNAc(b1-2)Man(a1-3)]Man(b1-4)GlcNAc(b1-4)[Fuc(a1-6)]GlcNAc
# Method in brief: as §1
# [26] = target: Gal(b1-4)GlcNAc(b1-3)Gal(b1-4)GlcNAc(b1-2)Man(a1-3)[Gal(b1-4)GlcNAc(b1-3)Gal(b1-4)GlcNAc(b1-2)Man(a1-6)]Man(b1-4)GlcNAc(b1-4)GlcNAc
# Method in brief: as §1
# [27] = target: Gal(b1-4)GlcNAc(b1-3)Gal(b1-4)GlcNAc(b1-3)Gal(b1-4)GlcNAc(b1-3)Gal(b1-4)GlcNAc(b1-3)Gal(b1-4)GlcNAc(b1-3)Gal(b1-4)GlcNAc(b1-2)Man(a1-3)[Gal(b1-4)GlcNAc(b1-3)Gal(b1-4)GlcNAc(b1-3)Gal(b1-4)GlcNAc(b1-3)Gal(b1-4)GlcNAc(b1-3)Gal(b1-4)GlcNAc(b1-3)Gal(b1-4)GlcNAc(b1-2)Man(a1-6)]Man(b1-4)GlcNAc(b1-4)GlcNAc
# Method in brief: as §1
# [28] = target: Gal(b1-4)GlcNAc(b1-3)GalNAc
# Method in brief: as §1
# [29] = target: Gal3S(b1-4)[Fuc(a1-3)]Glc6S
# Method in brief: as §1
# [30] = target: GalNAc(b1-3)GlcNAc
# Method in brief: as §1
# [31] = target: GalNAc(b1-4)Gal(b1-4)Glc
# Method in brief: as §1
# [32] = target: GlcA3S(b1-3)Gal(b1-4)GlcNAc(b1-3)Gal(b1-4)Glc
# Method in brief: as §1
# [33] = target: GlcNAc(a1-4)Gal(b1-4)GlcNAc(b1-3)Gal(b1-4)GlcNAc
# Method in brief: as §1
# [34] = target: GlcNAc(b1-2)Man(a1-3)[GlcNAc(b1-4)][GlcNAc(b1-2)Man(a1-6)]Man(b1-4)GlcNAc(b1-4)GlcNAc
# Method in brief: as §1
# [35] = target: GlcNAc(b1-3)Fuc
# Method in brief: as §1
# [36] = target: GlcNAc(b1-3)Gal(b1-4)GlcNAc(b1-2)Man(a1-3)[GlcNAc(b1-3)Gal(b1-4)GlcNAc(b1-2)Man(a1-6)]Man(b1-4)GlcNAc(b1-4)GlcNAc
# Method in brief: as §1
# [37] = target: GlcNAc(b1-3)Gal(b1-4)GlcNAc(b1-2)[GlcNAc(b1-3)Gal(b1-4)GlcNAc(b1-6)]Man(a1-6)[GlcNAc(b1-3)Gal(b1-4)GlcNAc(b1-2)Man(a1-3)]Man(b1-4)GlcNAc(b1-4)GlcNAc
# Method in brief: as §1
# [38] = target: GlcNAc(b1-3)Gal(b1-4)GlcNAc(b1-3)Gal(b1-4)GlcNAc(b1-3)Gal(b1-4)GlcNAc(b1-3)Gal(b1-4)GlcNAc(b1-2)[GlcNAc(b1-3)Gal(b1-4)GlcNAc(b1-3)Gal(b1-4)GlcNAc(b1-3)Gal(b1-4)GlcNAc(b1-3)Gal(b1-4)GlcNAc(b1-6)]Man(a1-6)[GlcNAc(b1-3)Gal(b1-4)GlcNAc(b1-3)Gal(b1-4)GlcNAc(b1-3)Gal(b1-4)GlcNAc(b1-3)Gal(b1-4)GlcNAc(b1-2)Man(a1-3)]Man(b1-4)GlcNAc(b1-4)[Fuc(a1-6)]GlcNAc
# Method in brief: as §1
# [39] = target: GlcNAc6S(b1-3)Gal(b1-4)GlcNAc
# Method in brief: as §1
# [40] = target: Man(a1-2)Man(a1-3)[Man(a1-2)Man(a1-6)]Man(a1-6)[Man(a1-2)Man(a1-2)Man(a1-3)]Man
# Method in brief: as §1
# [41] = target: MurNAc(b1-4)GlcNAc
# Method in brief: as §1
# [42] = target: Neu5Ac(a2-3)Gal(b1-3)GalNAc(b1-4)[Neu5Ac(a2-8)Neu5Ac(a2-3)]Gal(b1-4)Glc
# Method in brief: as §1
# [43] = target: Neu5Ac(a2-3)Gal(b1-3)GlcNAc
# Method in brief: as §1
# [44] = target: Neu5Ac(a2-3)Gal(b1-3)[Neu5Ac(a2-6)]GlcNAc(b1-3)[Fuc(a1-3)[Gal(b1-4)]GlcNAc(b1-6)]Gal(b1-4)Glc
# Method in brief: as §1
# [45] = target: Neu5Ac(a2-3)Gal(b1-4)GlcNAc(b1-2)[Neu5Ac(a2-3)Gal(b1-4)GlcNAc(b1-6)]Man(a1-6)[Neu5Ac(a2-3)Gal(b1-4)GlcNAc(b1-2)Man(a1-3)]Man(b1-4)GlcNAc(b1-4)GlcNAc
# Method in brief: as §1
# [46] = target: Neu5Ac(a2-3)Gal(b1-4)GlcNAc(b1-6)[Neu5Ac(a2-3)Gal(b1-3)]GalNAc
# Method in brief: as §1
# [47] = target: Neu5Ac(a2-3)Gal(b1-4)[Fuc(a1-3)]GlcNAc(b1-3)GalNAc
# Method in brief: as §1
# [48] = target: Neu5Ac(a2-6)Gal(b1-4)GlcNAc(b1-2)Man(a1-6)[Man(a1-3)]Man(b1-4)GlcNAc(b1-4)GlcNAc
# Method in brief: as §1
# [49] = target: Neu5Ac(a2-8)Neu5Ac(a2-3)[Gal(b1-3)GalNAc(b1-4)]Gal(b1-4)Glc
# Method in brief: as §1
binder,measurement,setting,value
B1,glycan array binding signal (z-score),[1],-0.523
same,glycan array binding signal (z-score),[2],0.123
same,glycan array binding signal (z-score),[3],-0.573
same,glycan array binding signal (z-score),[4],-0.447
same,glycan array binding signal (z-score),[5],-0.684
same,glycan array binding signal (z-score),[6],-0.163
same,glycan array binding signal (z-score),[7],-0.584
same,glycan array binding signal (z-score),[8],-0.132
same,glycan array binding signal (z-score),[9],-0.375
same,glycan array binding signal (z-score),[10],16.3
same,glycan array binding signal (z-score),[11],0.084
same,glycan array binding signal (z-score),[12],-0.504
same,glycan array binding signal (z-score),[13],0.763
same,glycan array binding signal (z-score),[14],-0.31
same,glycan array binding signal (z-score),[15],-0.356
same,glycan array binding signal (z-score),[16],1.85
same,glycan array binding signal (z-score),[17],0.418
same,glycan array binding signal (z-score),[18],-0.839
same,glycan array binding signal (z-score),[19],0.121
same,glycan array binding signal (z-score),[20],-0.739
same,glycan array binding signal (z-score),[21],0.989
same,glycan array binding signal (z-score),[22],-0.441
same,glycan array binding signal (z-score),[23],-0.393
same,glycan array binding signal (z-score),[24],0.031
same,glycan array binding signal (z-score),[25],1.6
same,glycan array binding signal (z-score),[26],1.01
same,glycan array binding signal (z-score),[27],2.18
same,glycan array binding signal (z-score),[28],0.32
same,glycan array binding signal (z-score),[29],1.65
same,glycan array binding signal (z-score),[30],0.418
same,glycan array binding signal (z-score),[31],0.371
same,glycan array binding signal (z-score),[32],2.45
same,glycan array binding signal (z-score),[33],1.54
same,glycan array binding signal (z-score),[34],-0.359
same,glycan array binding signal (z-score),[35],-0.426
same,glycan array binding signal (z-score),[36],-0.142
same,glycan array binding signal (z-score),[37],1.5
same,glycan array binding signal (z-score),[38],1.28
same,glycan array binding signal (z-score),[39],-0.663
same,glycan array binding signal (z-score),[40],0.574
same,glycan array binding signal (z-score),[41],-0.389
same,glycan array binding signal (z-score),[42],-0.829
same,glycan array binding signal (z-score),[43],0.156
same,glycan array binding signal (z-score),[44],-0.376
same,glycan array binding signal (z-score),[45],-0.526
same,glycan array binding signal (z-score),[46],-0.478
same,glycan array binding signal (z-score),[47],1.49
same,glycan array binding signal (z-score),[48],1.67
same,glycan array binding signal (z-score),[49],0.946
